Results as given in PubChem BioAssay (NCATS).
Inconclusive results are not listed. Entries that show only a call come without a potency. The source made the active and inactive calls. Unless noted, the call rests on the fitted dose curve; in most records, active means well fitted inhibition curve with a large enough effect; inconclusive means small, poorly fitted or top-dose-only effect; inactive means flat fitted curve, though single readings scatter.

Key:
[1] = qHTS for identification of novel therapeutic agents for treatment of microphthalmiaassociated transcription factor (MiT) renal cell carcinoma (RCC) (AID 1963991; calls by dose curve); settings: CellTiter-Glo, 48 h; for z-score: stronger effect = lower value; for Potency: active = Z-AUC below -0.8 in all three lines
In short: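 UOK109/UOK124/UOK145 (TFE3 fusions, three partners); 500 cells/well; MIPE v4.0, 1912 cpds, 11 conc.; 48 h, 37 C; CellTiter-Glo, 15 min RT; lum. Norm.: DMSO 100%, empty 0%.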

[2] = qHTS profiling for inhibitors of Plasmodium falciparum proliferation (AID 504749); further: nearly all actives have a fitted effect of over 60% in size; settings: P. falciparum in erythrocytes, SYBR Green DNA, 72 h
In short: (§1)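 Quantitative HTS: compounds pinned into medium, infected erythrocytes added (0.3% parasitemia, 2.5% hematocrit), 72 h culture at 37 C under 5% CO2. Saponin/Triton lysis with SYBR Green I, overnight RT, then fluorescence read.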

3D7 = test: as above; settings: P. falciparum in erythrocytes, SYBR Green DNA, 72 h; series mostly up to 28.7 µM
In short: as §1

7G8 = test: as above; settings: P. falciparum in erythrocytes, SYBR Green DNA, 72 h; series mostly up to 28.7 µM
In short: as §1

AA1029 = test: as above; settings: P. falciparum in erythrocytes, SYBR Green DNA, 72 h; series mostly up to 28.7 µM
In short: as §1

AS120 = test: as above; settings: P. falciparum in erythrocytes, SYBR Green DNA, 72 h; series mostly up to 28.7 µM
In short: as §1

ATS189 = test: as above; settings: P. falciparum in erythrocytes, SYBR Green DNA, 72 h; series mostly up to 28.7 µM
In short: as §1

ATS95 = test: as above; settings: P. falciparum in erythrocytes, SYBR Green DNA, 72 h; series mostly up to 28.7 µM
In short: as §1

C2A = test: as above; settings: P. falciparum in erythrocytes, SYBR Green DNA, 72 h; series mostly up to 28.7 µM
In short: as §1

CP185 = test: as above; settings: P. falciparum in erythrocytes, SYBR Green DNA, 72 h; series mostly up to 28.7 µM
In short: as §1

[3] = TFE3-RCC UOK109 viability, measured here: UOK109 Z-AUC
[4] = TFE3-RCC viability, measured here: UOK124 Z-AUC
[5] = TFE3-RCC viability, measured here: UOK145 Z-AUC
[6] = at 28.7 µM (top of the series), parasite line A
[7] = at 28.7 µM (top of the series), parasite line B
[8] = at 12.8 µM (top of the series), parasite line A
[9] = at 12.8 µM (top of the series), parasite line B
Potency means the concentration at half of the fitted maximal effect.

| SMILES | z-score [1, 3] | z-score [1, 4] | z-score [1, 5] | activity, negative = inhibition [2, 6] | activity, negative = inhibition [2, 7] | Potency (3D7) | Potency (7G8) | Potency (AA1029) | Potency (AS120) | Potency (ATS189) | Potency (ATS95) | Potency (C2A) | Potency (CP185) | Potency ([1]; TFE3-RCC UOK109 viability) | Potency ([2]; parasite line A) | activity, negative = inhibition [2, 8] | activity, negative = inhibition [2, 9] |
| --- | --- | --- | --- | --- | --- | --- | --- | --- | --- | --- | --- | --- | --- | --- | --- | --- | --- |
| CCCCCCCCCCCCCCCCCCCCCCO | 0.385 | 0.0399 | 0.476 | -0.041% (inactive) | -11.9% (inactive) | inactive | inactive | inactive | inactive | inactive | inactive | inactive | inactive | – | – | – | – |
| CCN(CC)CCOc1ccc(Nc2ncc3cc(-c4c(Cl)cccc4Cl)c(=O)n(C)c3n2)cc1 | -2.53 | -3.17 | -2.04 | – | – | – | – | – | – | – | – | – | – | 11.8 nM (active) | – | – | – |
| Cc1nc(-c2ccc(OCC(C)C)c(C#N)c2)sc1C(=O)O | 1.16 | 0.952 | 0.581 | – | – | – | – | – | – | – | – | – | – | – | – | – | – |
| CC[C@]1(O)C[C@H]2CN(CCc3c([nH]c4ccccc34)[C@@](C(=O)OC)(c3cc4c(cc3OC)N(C=O)[C@H]3[C@@](O)(C(=O)OC)[C@H](OC(C)=O)[C@]5(CC)C=CCN6CC[C@]43[C@@H]65)C2)C1 | -0.827 | -2.28 | -0.98 | – | – | – | 141 nM (active) | 2510 nM (active) | 3550 nM (active) | – | 2510 nM (active) | 2000 nM (active) | 1580 nM (active) | 66.2 nM (active) | 2240 nM (active) | – | – |
| CN1C(C(=O)Nc2ccccn2)=C(O)c2sccc2S1(=O)=O | 1.14 | 0.504 | 0.557 | – | – | inactive | inactive | inactive | inactive | inactive | inactive | inactive | inactive | – | – | -2.2% (inactive) | -4.64% (inactive) |
| Nc1ccn([C@@H]2O[C@H](CO)[C@@H](O)C2O)c(=O)n1 (some centres undefined) | 0.798 | 0.809 | 0.948 | 12.2% (inactive) | 0.749% (inactive) | inactive | inactive | inactive | inactive | inactive | inactive | inactive | inactive | – | – | – | – |
| Cc1nccn1CC1CCc2c(c3ccccc3n2C)C1=O (centres undefined) | 0.748 | 0.745 | 0.411 | – | – | – | – | – | – | – | – | – | – | – | – | – | – |
| C[C@@H](N)C1CCC(C(=O)Nc2ccncc2)CC1 (some centres undefined) | 1.67 | 0.534 | 0.866 | – | – | – | – | – | – | – | – | – | – | – | – | – | – |
| Nc1ccc(S(N)(=O)=O)cc1 | 1.06 | 0.709 | 1.29 | 13.4% (inactive) | 14.6% (inactive) | inactive | inactive | inactive | inactive | inactive | inactive | inactive | inactive | – | – | – | – |
| CC1=C(C)C(=O)C(C(CCCCCC(=O)O)c2ccccc2)=C(C)C1=O (centres undefined) | 0.248 | 0.105 | -0.311 | -13.8% (inactive) | -26.9% (inactive) | – | inactive | inactive | – | – | inactive | – | inactive | – | – | – | – |
| CN(C)C(=O)COC(=O)Cc1ccc(OC(=O)c2ccc(N=C(N)N)cc2)cc1 | – | – | – | -4.03% (inactive) | 4.45% (inactive) | inactive | inactive | inactive | inactive | inactive | inactive | inactive | inactive | – | – | – | – |
| C[C@]12CCC(=O)C=C1CC[C@@H]1[C@H]2[C@@H](O)C[C@@]2(C)[C@H]1CC[C@]2(O)C(=O)CO | – | – | – | 9.9% (inactive) | 19.1% (inactive) | inactive | inactive | inactive | inactive | inactive | inactive | inactive | inactive | – | – | – | – |
| Cc1nc2n(c(=O)c1CCN1CCC(c3noc4cc(F)ccc34)CC1)CCCC2 | 0.0752 | 0.441 | 0.372 | 8.34% (inactive) | 15.8% (inactive) | inactive | 10000 nM (active) | inactive | inactive | inactive | inactive | inactive | inactive | – | – | – | – |
| COc1ccc2cc([C@H](C)C(=O)O)ccc2c1 | 1.29 | 0.689 | 0.68 | – | – | – | inactive | inactive | inactive | inactive | inactive | inactive | inactive | – | – | 6.49% (inactive) | -0.339% (inactive) |
| C=C(c1ccc(C(=O)O)cc1)c1cc2c(cc1C)C(C)(C)CCC2(C)C | 0.216 | -0.242 | -0.306 | -4.04% (inactive) | 4.75% (inactive) | – | 8910 nM (active) | inactive | inactive | inactive | inactive | inactive | inactive | – | – | – | – |
| CCN(CC)CCOc1ccc(Cc2ccccc2)cc1 | – | – | – | 8.39% (inactive) | 6.88% (inactive) | inactive | 12600 nM (active) | inactive | inactive | inactive | inactive | inactive | inactive | – | – | – | – |
| O=C(OC1C[C@H]2CC[C@@H](C1)[N+]21CCCC1)C(O)(c1ccccc1)c1ccccc1 (some centres undefined) | 0.286 | 0.765 | 0.653 | – | – | – | 6310 nM (active) | 2510 nM (active) | – | – | – | 5010 nM (active) | 2820 nM (active) | – | – | – | – |
| CC(C)[C@H](N)C(=O)OCCOCn1cnc2c(=O)[nH]c(N)nc21 | 0.0968 | 0.361 | 0.522 | -1.13% (inactive) | 7.31% (inactive) | inactive | – | inactive | inactive | inactive | inactive | inactive | inactive | – | – | – | – |
| Cc1ncc([N+](=O)[O-])n1CC(C)O (centres undefined) | 1.59 | 0.687 | 1.68 | 11.8% (inactive) | 17% (inactive) | inactive | inactive | inactive | inactive | inactive | inactive | inactive | inactive | – | – | – | – |
